KinaseGlo FLuc: Kinase-Glo luciferase inhibition (counter-screen); Q27757; Kinase-Glo luciferase, ATP luminescence, 8 min; Potency, µM (highest dose often 38.3 µM), usual class: inhibitors; 0.28% of 200,000 active; AID 1379; further: nearly all actives have a fitted effect of over 60% in size
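Kinase-Glo luciferase light output from ATP and luciferin was measured with 10 uM ATP, within the enzyme's linear range. Buffer: 50 mM imidazole pH 7.2, 50 mM KCl, 7 mM MgCl2, 0.01% Tween 20, 0.05% BSA; luminescence read after 8 min at ambient temperature.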
SMN2 splice up: increases expression of the SMN2 splice variant. HEK293 SMN2-luciferase splicing reporter, luminescence, 30-36 h. AID 1458. 2.8% of 210,000 active. Potency, µM (series often up to 46.1 µM), most hits filed as activators; further: nearly all actives have a fitted effect of over 55% in size
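HEK293 cells carry an SMN2 […]–luciferase reporter in which exon 7 inclusion puts luciferase in frame. Cells were plated 10-12 h before compound addition, then incubated 30-36 h at 37C. ONE-Glo luminescence was read; sodium butyrate at 4.5 mM final served as control.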
FLuc counter: firefly luciferase modulation, counter-screen for miR-21 project; P08659; purified FLuc, Km substrates, luminescence inhibition; Potency, µM (top dose mostly 57.5 µM), actives largely listed as inhibitors; 6.9% of 360,000 active; further: nearly all actives have a fitted effect of over 55% in size
Target sequence (P08659 whole entry, looked up): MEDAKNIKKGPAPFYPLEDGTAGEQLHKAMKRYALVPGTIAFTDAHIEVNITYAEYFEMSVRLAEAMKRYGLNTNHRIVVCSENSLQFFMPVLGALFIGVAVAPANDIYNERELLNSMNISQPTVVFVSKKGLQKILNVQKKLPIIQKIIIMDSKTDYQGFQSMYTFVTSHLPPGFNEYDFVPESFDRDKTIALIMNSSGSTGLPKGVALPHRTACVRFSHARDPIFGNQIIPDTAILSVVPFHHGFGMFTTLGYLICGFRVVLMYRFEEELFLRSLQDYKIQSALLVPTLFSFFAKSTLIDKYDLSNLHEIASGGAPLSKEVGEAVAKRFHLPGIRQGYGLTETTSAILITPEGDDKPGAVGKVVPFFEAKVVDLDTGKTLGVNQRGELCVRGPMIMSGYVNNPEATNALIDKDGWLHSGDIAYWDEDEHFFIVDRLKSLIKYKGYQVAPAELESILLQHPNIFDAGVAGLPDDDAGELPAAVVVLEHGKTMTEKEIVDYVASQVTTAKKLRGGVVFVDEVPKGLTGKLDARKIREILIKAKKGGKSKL
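Purified P. pyralis luciferase, 10 nM final, with Km-level 10 uM D-luciferin and 10 uM ATP in 50 mM Tris acetate pH 7.5, 10 mM Mg acetate, 0.01% Tween-20, 0.05% BSA; 6-point qHTS titration about 60 µM downward; luminescence read.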
ELG1 genotoxic: induces genotoxicity in HEK293T cells with luciferase-tagged ELG1 | Potency, µM (top dose mostly 46 µM), hits mostly activators | HEK293T ELG1-luciferase reporter, luminescence, 16 h | 1.3% of 330,000 active; further: nearly all actives have a fitted effect of over 60% in size
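Cells (2,000/well) expressing the ELG1-luciferase fusion are dosed by pin tool and kept 16 hr at 37 °C, 5% CO2. Signal comes from ONE-Glo luciferase reagent after 30 min at room temperature.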
NPC1 prom act: activators of NPC1 promoter. Huh7 NPC1 promoter luciferase reporter, 24 h. Potency, µM (titrated, usually from 9.22 µM), most hits filed as activators. 2.4% of 320,000 active. AID 485313; further: nearly all actives have a fitted effect of over 60% in size
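Huh7 cells stably carrying NPC1 promoter–luciferase, plated in Opti-MEM with 10% FBS for 2 h, were exposed to compound in DMSO for 24 h at 37 °C; luciferase reagent was added for 10 min and luminescence read.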
Rab9 prom act: Rab9 promoter activation; Huh7 Rab9 promoter-luciferase reporter, luminescence, 24 h; Potency, µM (top dose mostly 9.22 µM), most hits filed as activators; 2.8% of 320,000 active; AID 485297; further: nearly all actives have a fitted effect of over 60% in size
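Using Huh7 cells stably transfected with Rab9 promoter–luciferase, compounds were incubated 24 h at 37 °C, 5% CO2; luciferase luminescence was read 10 min after reagent addition.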
Numbers stand for hits; . = inactive; ? = inconclusive; / = not tested or not shown; [ ] = dose if it differs, or a comment. An excerpt weighted towards active compounds, which were near 7.5% of everything screened. The call rests on the fitted dose curve; in most records, active means well fitted curve in the direction sought with a large enough effect; inconclusive means small, poorly fitted or top-dose-only effect, or another doubt; inactive means no such curve, though single readings can be large; an effect the other way counts as inactive or inconclusive.

SMILES | KinaseGlo FLuc | SMN2 splice up | FLuc counter | ELG1 genotoxic | NPC1 prom act | Rab9 prom act
COc1ccc(C2=Nc3ccc(OC(F)(F)F)cc3NC(c3cccnc3)=N2)cc1 | / | . | . | / | / | /
O=C1CC(c2ccccc2)CC(O)=C1C=Nc1cccc(Cl)c1 (stereo not given) | . | .[1.84 µM] | 7.6µM | . | . | .
COc1ccccc1-[n+]1c(C)cc(/C=C2\Sc3ccccc3N2C)cc1C | / | / | 2.4µM | . | . | .
O=C(O)/C=C\c1cn(-c2ccccc2)nc1-c1cc2ccccc2o1 | . | . | 13µM | . | . | .
O=C(Cn1ccc2cc(S(=O)(=O)N3CCCCC3)ccc21)NCCc1ccccc1Cl | / | / | . | / | / | /
Cc1cccc(-c2nc3c(C#N)c[nH]n3c2NC2CCCCC2)c1 | / | / | . | / | / | /
Cn1cc([N+](=O)[O-])c(C(=O)Nc2ccc3nc(-c4ccccc4)[nH]c3c2)n1 | . | 15.8µM | 4.78µM | ? | 3.16µM | ?
CCOc1cc(/C=C2\SC(=S)N(C(C(=O)O)c3ccccc3)C2=O)ccc1O (stereo not given) | / | / | ? | . | . | .
O=C(Nc1ccc(OC(F)(F)F)cc1)Nc1cccnc1 | / | / | 7.57µM | . | ? | ?
O=C(CNC(=O)c1ccc(Cl)cc1Cl)NCC1CCCO1 (stereo not given) | / | / | 23.9µM | . | . | .
O=c1c2c(nc3cc(-c4ccc(F)cc4)[nH]n13)CCCC2 | . | ? | 1.5µM | 2.3µM | ? | 0.45µM
Cc1c(NC(=O)c2cn3ccccc3n2)cccc1-n1cnnn1 | / | / | ? | . | . | .
CCOC(=O)c1c(NC2=NS(=O)(=O)c3ccccc32)sc2c1CCC(C)C2 (stereo not given) | . | . | . | . | . | .
COCCN(C(=O)CSc1n[nH]c(-c2ccc(OC)cc2)n1)c1c(N)n(Cc2ccccc2)c(=O)[nH]c1=O | / | / | ? | . | . | .
c1ccc(CSc2ccc(-c3ccccn3)nn2)cc1 | . | 0.79µM | 4.8µM | 2.3µM | 0.79µM | 2.2µM
O=C(O)c1ccc2nc(CO)[nH]c2c1 | . | . | ? | ? | . | .
O=[N+]([O-])c1cccnc1Oc1ccc(OCc2ccccc2)cc1 | / | / | 17µM | ? | ? | ?
COc1ccc(C(=O)Nc2nnc(SCC(=O)NCc3ccco3)s2)c(OC)c1 | / | / | 0.67µM | 0.52µM | 0.28µM | 0.32µM
COc1ccc(C(=O)Nc2ccc3ccccc3n2)cc1OC | / | / | 13µM | ? | 2.8µM | 2.8µM
COCc1cc(=O)n2[nH]c(-c3ccccc3)cc2n1 | . | . | 19µM | ? | . | .
Cc1ccc(Nc2nc(C3CC3)cs2)cc1 | . | 4µM | 3.8µM | 8.2µM | 4µM | 3.5µM
CC1=C(C)CC(C(=O)NNC(=O)c2ccccc2)C(C(=O)O)C1 (stereo not given) | . | . | . | . | . | .
CCOC(=O)c1sc2ccccc2c1S(=O)(=O)Nc1ccc(CC)cc1 | / | / | . | / | / | /
Cc1ccc(N2CCN(S(=O)(=O)c3cc(Br)cc4c3N(C(=O)C3CC3)CC4)CC2C)cc1 (stereo not given) | / | . | . | / | / | /
CCOC(=O)C(/C(N)=N/C(=O)Nc1ccccc1)=C(\C)O | . | . | 6µM | . | . | .
SMILES | KinaseGlo FLuc | SMN2 splice up | FLuc counter | ELG1 genotoxic | NPC1 prom act | Rab9 prom act
C=CCN(C(=O)C1CC(=O)N(C2CCCC2)C1)c1nc(-c2ccc(S(C)(=O)=O)cc2)cs1 (stereo not given) | / | / | . | . | . | .
Cc1ccc(NC(=O)C2CCC(CNS(=O)(=O)c3ccc4c(c3)CCCC(=O)N4)CC2)c(C)c1 (stereo not given) | / | / | . | / | / | /
Cc1ccc(S(=O)(=O)N2CCC(C(=O)OCC(=O)N3CCC(C)CC3)CC2)cc1C | / | / | . | . | . | .
CCCCc1ccc(NC(=O)c2cnccn2)cc1 | . | 3.2µM | 2.4µM | ? | 0.5µM | 0.79µM
CCCOc1ccc(C(=O)Nc2ccc(CN3CCOCC3)cc2)cc1 | / | / | 13µM | . | . | .
COc1ccc(C(=O)Nc2cc(C(=O)NCCc3ccccc3)ccc2Cl)cc1 | . | 10µM | ? | . | . | .
CN(C(=O)c1cc2ccccc2cc1O)C1CCCCC1 | / | / | . | . | . | .
CCOC(=O)c1c(-c2ccccc2)cn2c(C)cc(C)nc12 | . | 11.2µM | 3.38µM | 16.4µM | 3.16µM | 2.82µM
COc1ccc(Cc2nc3ccc(C(=O)NCCCSC)cc3o2)cc1OC | / | / | 16.9µM | . | ? | ?
COc1ccc(C(=O)/C=C/c2ccccc2)c(OC)c1 | / | / | 4.8µM | . | ? | ?
CCCCC(=O)N1CCCC(c2nc(-c3cccc(OC)c3)no2)C1 (stereo not given) | . | / | 16.9µM | . | ? | ?
Cc1cccc(Cl)c1NC[C@H](O)CN1CCN(C)CC1 | .[7.66 µM] | .[9.22 µM] | / | / | / | /
Cc1ncc(CO)c(/C=N/NC(=O)c2ccc(O)cc2)c1O | . | ? | ? | . | . | .
O=C(Nc1ccc(-c2nc3cccnc3s2)cc1)C1CCCO1 (stereo not given) | ? | 1.12µM | 0.601µM | ? | 0.126µM | 0.1µM
Cc1cc(C(=O)COc2cccc(-n3cnnn3)c2)c(C)n1-c1ccccc1 | . | . | 3.01µM | . | . | .
CCOC(=O)c1sc(NCCNc2nc(C)c(C(=O)OCC)s2)nc1C | . | . | . | . | . | .
O=C(/C=C/c1ccc2c(c1)OCCO2)N1CCN(c2ccc(F)cc2)CC1 | / | / | 24µM | . | . | .
COc1cccc(/C=N/NC(=O)CCCc2ccc(OC)c(C)c2)c1 | . | . | 19µM | . | . | .
CCOC(=O)/C(=N\Nc1ccc(OC)cc1)c1csc(Nc2ccccc2)n1 | . | . | 9.5µM | . | . | .
CC(=O)c1cccc(OC(=O)c2ccc3c(=O)n4c(nc3c2)CCC4)c1 | / | / | . | . | . | .
CCOC(=O)Cc1ccc(NC(=O)N2CC(C)Oc3ccc(Cl)cc32)cc1 (stereo not given) | / | / | . | / | / | /
COc1ccc2c(=O)c3ccccc3oc2c1 | / | / | 12µM | ? | 3.5µM | ?
Cc1ccc(-n2c(-c3ccc(Br)cc3)nc3c(cnn3-c3ccccc3)c2=O)cc1 | / | . | . | / | / | /
O=C(NCCN1CCCCC1)c1ccc(-n2c(=O)c(=O)[nH]c3ccccc32)cc1 | . | / | / | / | / | /
Cc1csc(SCC(=O)Nc2ccc3c(c2)OCCO3)n1 | . | ? | 21.3µM | ? | . | ?
SMILES | KinaseGlo FLuc | SMN2 splice up | FLuc counter | ELG1 genotoxic | NPC1 prom act | Rab9 prom act
CCCCNC(=S)N1CCN(c2nc3ccccc3s2)CC1 | . | / | . | . | . | .
O=C(N/N=C/c1ccccc1OCC(=O)N1CCCC1)C(=O)Nc1ccccc1F | 8.9µM | . | 9.5µM | . | . | .
O=C(CNC(=O)c1ccccc1C(=O)O)c1ccccc1 | . | . | 12µM | ? | 2.8µM | 3.5µM
O=C1CC(c2ccccc2)CC(O)=C1C=Nc1ccc(Cl)cc1 (stereo not given) | . | .[1.84 µM] | . | . | . | .
CCNC(=S)N/N=C/c1cccc(/C=N/NC(=S)NCC)c1 | . | . | . | . | . | .
CCCCCCc1c(C)c2ccc(OCC(=O)N[C@@H](Cc3ccccc3)C(=O)O)cc2oc1=O | / | / | ? | . | . | .
O=C(NNc1nc2ccccc2s1)Nc1ccc(F)cc1 | / | / | ? | ? | 4µM | 3.2µM
CCOC(=O)CNc1ccc(C(=O)OCC)cc1[N+](=O)[O-] | . | . | . | . | . | .
CC(=O)N/N=C(/C)c1ccc(NC(=O)c2csc(C)c2C)cc1 | / | / | 11µM | 12µM | 2.8µM | 1.4µM
CCOc1ccc(NC(=O)c2oc3ccccc3c2NC(=O)Cc2cccs2)cc1 | / | . | . | / | / | /
CCCCOC(=O)CSc1nnc(-c2ccc(C)cc2)o1 | / | . | ? | / | / | /
